What all share (assay): DAPPL (digital affinity profiling via proximity ligation, sequencing); 10 mM Tris-HCl pH 7.5, 50 mM NaCl, 1 mM DTT, 4% glycerol, room temperature, 30 min; GST-TFs on glutathione beads, 16-mer random dsDNA library, 0.1% formaldehyde crosslink after washing; high values mean tight binding
Holding throughout (details): protein: recombinant; tags: N-terminal GST; dsDNA, one strand shown

For one assay, the target named is T1, FLI1 (Homo sapiens, UniProt Q01543 1-452).
T1 sequence: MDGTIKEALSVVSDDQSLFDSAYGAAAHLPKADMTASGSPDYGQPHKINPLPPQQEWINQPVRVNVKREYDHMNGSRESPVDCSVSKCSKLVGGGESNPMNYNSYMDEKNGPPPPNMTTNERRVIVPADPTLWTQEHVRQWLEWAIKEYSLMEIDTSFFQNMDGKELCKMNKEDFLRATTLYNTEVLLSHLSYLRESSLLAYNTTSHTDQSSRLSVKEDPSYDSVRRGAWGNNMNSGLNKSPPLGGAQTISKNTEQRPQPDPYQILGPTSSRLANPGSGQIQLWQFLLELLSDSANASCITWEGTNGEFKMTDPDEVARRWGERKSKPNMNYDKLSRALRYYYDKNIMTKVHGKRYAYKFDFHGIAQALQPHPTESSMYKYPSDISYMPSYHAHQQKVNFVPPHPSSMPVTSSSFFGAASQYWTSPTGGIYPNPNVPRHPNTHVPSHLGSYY
In outline: (§1)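 Each value of binding signal is a hexamer's read frequency for a factor divided by the same hexamer's frequency in the tag-only sample. Barcoded, bead-captured GST fusions of human transcription factors made in yeast were pooled with that sample and incubated with 200 nmole of a random double-stranded 16-mer DNA library in Tris/NaCl/DTT/glycerol buffer at room temperature for 30 min. Washing, 0.1% formaldehyde crosslinking, proximity ligation, PCR and Illumina NextSeq500 sequencing followed.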

The target in the next assay is T2, ELK1 (Homo sapiens, UniProt P19419 1-428).
T2 sequence: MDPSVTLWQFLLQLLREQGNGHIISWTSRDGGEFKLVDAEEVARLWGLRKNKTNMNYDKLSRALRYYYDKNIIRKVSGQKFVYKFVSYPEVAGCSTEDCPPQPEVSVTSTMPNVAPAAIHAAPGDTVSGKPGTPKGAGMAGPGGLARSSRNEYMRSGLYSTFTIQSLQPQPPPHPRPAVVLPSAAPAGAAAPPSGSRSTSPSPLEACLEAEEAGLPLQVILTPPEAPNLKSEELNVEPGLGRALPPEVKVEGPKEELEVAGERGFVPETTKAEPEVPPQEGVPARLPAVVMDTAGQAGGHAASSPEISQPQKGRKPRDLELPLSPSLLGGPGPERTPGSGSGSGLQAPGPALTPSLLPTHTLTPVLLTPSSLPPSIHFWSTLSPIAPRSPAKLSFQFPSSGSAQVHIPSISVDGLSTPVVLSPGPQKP
In outline:
as §1

Another assay has as its target T3, GABPA (Homo sapiens, UniProt Q06546 1-454).
T3 sequence: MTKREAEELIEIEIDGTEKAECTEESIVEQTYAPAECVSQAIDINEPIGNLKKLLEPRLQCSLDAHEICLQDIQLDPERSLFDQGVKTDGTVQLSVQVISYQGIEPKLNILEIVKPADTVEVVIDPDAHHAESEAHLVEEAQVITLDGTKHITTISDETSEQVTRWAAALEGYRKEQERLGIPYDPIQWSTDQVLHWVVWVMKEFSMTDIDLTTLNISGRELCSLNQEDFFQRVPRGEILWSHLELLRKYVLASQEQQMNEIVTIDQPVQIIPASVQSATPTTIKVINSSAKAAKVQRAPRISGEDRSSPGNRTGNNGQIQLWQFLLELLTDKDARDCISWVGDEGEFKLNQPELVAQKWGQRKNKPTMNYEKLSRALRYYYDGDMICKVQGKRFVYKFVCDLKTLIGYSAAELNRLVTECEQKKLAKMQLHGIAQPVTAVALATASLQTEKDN
In a few lines: as §1

Another assay addresses T4, ERG (Homo sapiens, UniProt P11308 1-479).
T4 sequence: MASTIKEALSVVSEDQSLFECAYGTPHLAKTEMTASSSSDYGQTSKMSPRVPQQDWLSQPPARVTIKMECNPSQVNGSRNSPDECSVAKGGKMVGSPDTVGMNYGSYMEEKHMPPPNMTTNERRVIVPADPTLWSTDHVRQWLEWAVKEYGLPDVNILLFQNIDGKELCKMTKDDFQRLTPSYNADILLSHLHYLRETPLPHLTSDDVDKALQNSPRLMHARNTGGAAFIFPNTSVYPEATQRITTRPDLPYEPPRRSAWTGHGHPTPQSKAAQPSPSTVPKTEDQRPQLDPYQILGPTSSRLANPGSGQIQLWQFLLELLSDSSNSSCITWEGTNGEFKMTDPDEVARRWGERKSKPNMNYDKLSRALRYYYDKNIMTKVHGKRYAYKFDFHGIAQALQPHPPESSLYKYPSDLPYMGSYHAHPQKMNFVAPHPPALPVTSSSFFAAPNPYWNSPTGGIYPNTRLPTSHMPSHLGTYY
In outline:
as §1

For another assay, the target named is ELF1 (Homo sapiens, UniProt P32519 1-619). In outline:
as §1

The target in the next assay is T5, EHF (Homo sapiens, UniProt Q9NZC4 1-300).
T5 sequence: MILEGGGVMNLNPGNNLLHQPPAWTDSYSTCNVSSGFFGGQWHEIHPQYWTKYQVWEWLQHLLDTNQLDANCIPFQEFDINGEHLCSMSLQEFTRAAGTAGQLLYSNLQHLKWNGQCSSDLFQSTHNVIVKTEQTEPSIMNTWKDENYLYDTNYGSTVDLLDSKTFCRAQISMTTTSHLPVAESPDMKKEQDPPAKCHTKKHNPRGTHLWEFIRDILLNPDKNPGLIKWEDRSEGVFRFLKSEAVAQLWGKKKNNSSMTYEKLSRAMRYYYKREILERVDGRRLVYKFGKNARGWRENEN
In outline:
as §1

Another assay has as its target SPI1 (Homo sapiens, UniProt P17947 1-270). In outline: as §1
Another assay deals with SPIB (Homo sapiens, UniProt Q01892 1-262). In outline:
as §1

The target in another assay is T6, ELK3 (Homo sapiens, UniProt P41970 1-407).
T6 sequence: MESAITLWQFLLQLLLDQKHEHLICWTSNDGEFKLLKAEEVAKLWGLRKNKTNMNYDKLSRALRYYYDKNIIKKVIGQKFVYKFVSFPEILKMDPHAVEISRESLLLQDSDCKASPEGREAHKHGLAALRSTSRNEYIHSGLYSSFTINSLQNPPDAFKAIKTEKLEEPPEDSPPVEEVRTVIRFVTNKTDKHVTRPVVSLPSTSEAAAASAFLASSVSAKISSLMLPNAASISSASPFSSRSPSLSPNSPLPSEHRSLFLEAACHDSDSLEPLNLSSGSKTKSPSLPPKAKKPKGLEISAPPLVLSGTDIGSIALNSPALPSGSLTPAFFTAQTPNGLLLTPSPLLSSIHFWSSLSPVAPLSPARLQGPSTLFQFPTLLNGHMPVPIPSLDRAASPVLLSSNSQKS
In a few lines:
as §1

In a further assay the target is T7, FEV (Homo sapiens, UniProt Q99581 1-238).
T7 sequence: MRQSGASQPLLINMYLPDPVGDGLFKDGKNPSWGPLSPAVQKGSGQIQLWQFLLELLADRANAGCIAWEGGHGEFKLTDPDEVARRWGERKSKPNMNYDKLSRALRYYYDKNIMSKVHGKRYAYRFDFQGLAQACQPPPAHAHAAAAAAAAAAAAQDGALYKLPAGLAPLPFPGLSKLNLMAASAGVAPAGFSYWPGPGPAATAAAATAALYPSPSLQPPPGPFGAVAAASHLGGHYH
In outline: as §1

In another assay the target is ETV5 (Homo sapiens, UniProt P41161 1-510). In a few lines:
as §1

For the next assay, the target named is T8, SPIC (Homo sapiens, UniProt Q8N5J4 1-248).
T8 sequence: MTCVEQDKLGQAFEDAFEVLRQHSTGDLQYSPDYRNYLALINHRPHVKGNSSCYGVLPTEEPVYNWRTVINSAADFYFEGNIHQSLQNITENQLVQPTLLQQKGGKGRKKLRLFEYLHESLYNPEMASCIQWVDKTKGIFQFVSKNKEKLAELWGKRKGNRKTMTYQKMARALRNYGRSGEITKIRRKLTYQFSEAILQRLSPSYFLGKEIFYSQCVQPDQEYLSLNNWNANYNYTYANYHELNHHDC
In outline: as §1

The next assay deals with ELF4 (Homo sapiens, UniProt Q99607 1-663). In outline:
as §1

The next assay has as its target T9, ELK4 (Homo sapiens, UniProt P28324-2 1-405).
T9 sequence: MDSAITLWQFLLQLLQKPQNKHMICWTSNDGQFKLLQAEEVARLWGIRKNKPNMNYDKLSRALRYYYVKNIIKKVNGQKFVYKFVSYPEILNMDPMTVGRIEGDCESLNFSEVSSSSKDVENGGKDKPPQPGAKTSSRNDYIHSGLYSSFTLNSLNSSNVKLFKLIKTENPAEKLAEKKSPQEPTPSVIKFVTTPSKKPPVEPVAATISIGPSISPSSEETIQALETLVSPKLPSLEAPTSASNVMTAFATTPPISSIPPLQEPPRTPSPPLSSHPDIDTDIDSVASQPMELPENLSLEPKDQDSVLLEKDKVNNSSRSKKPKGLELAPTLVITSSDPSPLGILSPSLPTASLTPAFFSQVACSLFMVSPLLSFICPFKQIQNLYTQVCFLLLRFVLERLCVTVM
In outline: as §1

The next assay addresses T10, ETV2 (Homo sapiens, UniProt O00321 1-342).
T10 sequence: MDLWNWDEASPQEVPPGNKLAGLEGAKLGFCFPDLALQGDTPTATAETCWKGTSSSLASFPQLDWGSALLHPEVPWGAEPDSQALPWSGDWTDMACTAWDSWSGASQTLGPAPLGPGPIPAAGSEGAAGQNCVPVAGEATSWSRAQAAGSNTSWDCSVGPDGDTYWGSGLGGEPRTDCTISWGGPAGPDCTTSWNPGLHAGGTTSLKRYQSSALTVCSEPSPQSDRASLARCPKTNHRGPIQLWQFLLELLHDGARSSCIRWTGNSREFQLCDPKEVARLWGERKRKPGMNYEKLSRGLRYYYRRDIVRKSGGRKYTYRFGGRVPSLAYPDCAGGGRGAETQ
In a few lines: as §1

The target in the next assay is T11, ELF3 (Homo sapiens, UniProt P78545 1-371).
T11 sequence: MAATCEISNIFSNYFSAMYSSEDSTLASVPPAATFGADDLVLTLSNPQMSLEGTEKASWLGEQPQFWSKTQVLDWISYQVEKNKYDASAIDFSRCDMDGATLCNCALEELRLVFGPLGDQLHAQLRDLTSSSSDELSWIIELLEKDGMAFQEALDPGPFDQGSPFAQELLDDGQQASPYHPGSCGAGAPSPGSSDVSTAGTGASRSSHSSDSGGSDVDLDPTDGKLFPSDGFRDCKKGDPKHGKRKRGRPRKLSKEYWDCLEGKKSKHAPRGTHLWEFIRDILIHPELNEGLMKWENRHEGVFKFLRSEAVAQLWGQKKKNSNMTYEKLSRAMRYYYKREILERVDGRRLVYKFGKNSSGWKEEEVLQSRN
In a few lines: as §1

A further assay addresses ETV1 (Homo sapiens, UniProt P50549 1-477). In outline: as §1

This passage reports binding signal results from publication PMC7862700, “An all-to-all approach to the identification of sequence-specific readers for epigenetic DNA modifications on cytosine”.

Chain of SPIB (Q01892 whole entry): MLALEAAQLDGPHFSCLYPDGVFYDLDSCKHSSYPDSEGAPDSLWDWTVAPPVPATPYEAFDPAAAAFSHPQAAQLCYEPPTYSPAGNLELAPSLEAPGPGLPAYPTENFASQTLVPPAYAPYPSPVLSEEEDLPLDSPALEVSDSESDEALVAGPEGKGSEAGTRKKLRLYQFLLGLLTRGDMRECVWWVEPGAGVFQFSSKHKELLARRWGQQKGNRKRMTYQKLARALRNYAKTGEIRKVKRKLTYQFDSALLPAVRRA
Chain of ELF1 (P32519 whole entry): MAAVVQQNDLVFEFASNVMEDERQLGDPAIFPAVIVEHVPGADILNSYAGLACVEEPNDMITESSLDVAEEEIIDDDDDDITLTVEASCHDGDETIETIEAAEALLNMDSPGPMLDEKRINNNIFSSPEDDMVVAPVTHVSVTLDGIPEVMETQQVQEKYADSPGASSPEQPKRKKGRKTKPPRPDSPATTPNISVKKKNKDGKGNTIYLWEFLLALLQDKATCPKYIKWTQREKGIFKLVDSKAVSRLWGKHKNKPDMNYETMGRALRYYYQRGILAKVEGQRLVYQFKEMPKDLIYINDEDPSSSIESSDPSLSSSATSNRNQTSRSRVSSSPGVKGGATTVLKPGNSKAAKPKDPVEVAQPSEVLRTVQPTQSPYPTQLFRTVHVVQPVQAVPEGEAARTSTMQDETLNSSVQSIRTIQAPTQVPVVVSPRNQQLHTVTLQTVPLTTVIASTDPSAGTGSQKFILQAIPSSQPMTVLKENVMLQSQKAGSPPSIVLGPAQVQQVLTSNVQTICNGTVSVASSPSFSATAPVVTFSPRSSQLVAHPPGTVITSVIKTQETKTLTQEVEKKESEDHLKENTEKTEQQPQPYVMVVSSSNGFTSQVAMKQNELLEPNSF
Chain of ELF4 (Q99607 whole entry): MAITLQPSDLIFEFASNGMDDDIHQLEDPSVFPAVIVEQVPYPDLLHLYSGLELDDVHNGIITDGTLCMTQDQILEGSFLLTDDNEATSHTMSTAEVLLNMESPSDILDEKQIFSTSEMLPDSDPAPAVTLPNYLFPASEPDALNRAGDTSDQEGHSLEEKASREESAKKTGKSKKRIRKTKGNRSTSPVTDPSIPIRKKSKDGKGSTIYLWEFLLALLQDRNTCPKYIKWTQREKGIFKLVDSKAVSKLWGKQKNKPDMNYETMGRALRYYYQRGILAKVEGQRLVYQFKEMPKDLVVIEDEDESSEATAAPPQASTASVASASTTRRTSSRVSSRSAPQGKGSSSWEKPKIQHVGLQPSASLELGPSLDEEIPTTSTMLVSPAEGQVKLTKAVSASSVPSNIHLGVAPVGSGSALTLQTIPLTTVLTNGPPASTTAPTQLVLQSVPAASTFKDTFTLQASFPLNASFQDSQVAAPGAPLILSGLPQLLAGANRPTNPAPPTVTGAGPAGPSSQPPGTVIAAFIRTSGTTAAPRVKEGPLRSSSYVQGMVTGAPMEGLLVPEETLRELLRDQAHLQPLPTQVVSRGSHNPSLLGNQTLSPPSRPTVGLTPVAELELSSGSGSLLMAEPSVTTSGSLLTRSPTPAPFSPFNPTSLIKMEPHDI
Chain of ETV1 (P50549 whole entry): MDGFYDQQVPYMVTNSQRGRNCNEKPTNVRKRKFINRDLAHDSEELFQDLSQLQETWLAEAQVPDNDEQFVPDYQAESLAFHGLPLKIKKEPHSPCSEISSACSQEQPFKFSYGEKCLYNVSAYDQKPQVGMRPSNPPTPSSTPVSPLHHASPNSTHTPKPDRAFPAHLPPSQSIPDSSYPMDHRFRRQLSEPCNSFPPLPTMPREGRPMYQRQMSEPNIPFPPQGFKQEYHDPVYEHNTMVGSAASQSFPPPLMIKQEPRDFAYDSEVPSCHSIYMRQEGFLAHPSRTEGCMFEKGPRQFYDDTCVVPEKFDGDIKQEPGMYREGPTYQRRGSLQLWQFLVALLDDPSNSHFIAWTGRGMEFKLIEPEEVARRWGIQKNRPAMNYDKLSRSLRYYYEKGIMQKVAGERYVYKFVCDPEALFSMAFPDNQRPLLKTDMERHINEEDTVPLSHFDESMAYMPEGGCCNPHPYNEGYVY
Chain of ETV5 (P41161 whole entry): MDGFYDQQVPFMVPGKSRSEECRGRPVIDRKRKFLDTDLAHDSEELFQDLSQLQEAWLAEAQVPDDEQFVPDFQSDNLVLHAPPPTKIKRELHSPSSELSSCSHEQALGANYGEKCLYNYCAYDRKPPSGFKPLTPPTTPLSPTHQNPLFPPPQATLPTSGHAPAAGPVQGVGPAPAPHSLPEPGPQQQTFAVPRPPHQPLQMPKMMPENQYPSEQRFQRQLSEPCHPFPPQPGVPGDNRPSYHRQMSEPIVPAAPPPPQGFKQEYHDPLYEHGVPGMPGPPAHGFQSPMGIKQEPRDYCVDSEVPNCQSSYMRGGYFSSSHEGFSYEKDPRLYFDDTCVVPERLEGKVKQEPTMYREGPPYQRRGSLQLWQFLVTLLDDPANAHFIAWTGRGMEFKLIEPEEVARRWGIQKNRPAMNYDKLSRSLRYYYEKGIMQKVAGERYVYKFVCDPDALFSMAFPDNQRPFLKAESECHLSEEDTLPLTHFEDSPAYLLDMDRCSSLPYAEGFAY

In the case of CCCCAC, the binding signal is 1.19 fold enrichment (6-mer frequency, TF over GST control) with FLI1; 1.24 fold enrichment (6-mer frequency, TF over GST control) in the assay with ELK1; 1.19 fold enrichment (6-mer frequency, TF over GST control) with GABPA; 1.2 fold enrichment (6-mer frequency, TF over GST control) with ERG; 1.24 fold enrichment (6-mer frequency, TF over GST control) with ELF1; 1.34 fold enrichment (6-mer frequency, TF over GST control) with EHF. Besides, the binding signal with SPI1 was 1.22 fold enrichment (6-mer frequency, TF over GST control); with SPIB, 1.25 fold enrichment (6-mer frequency, TF over GST control); in the assay with ELK3 it was 1.34 fold enrichment (6-mer frequency, TF over GST control); with FEV it was 1.29 fold enrichment (6-mer frequency, TF over GST control); with ETV5, 1.18 fold enrichment (6-mer frequency, TF over GST control); with SPIC it was 1.33 fold enrichment (6-mer frequency, TF over GST control). The binding signal with ELF4 was 1.28 fold enrichment (6-mer frequency, TF over GST control); in the assay with ELK4, 1.36 fold enrichment (6-mer frequency, TF over GST control); with ETV2 it was 1.2 fold enrichment (6-mer frequency, TF over GST control); with ELF3 it was 1.25 fold enrichment (6-mer frequency, TF over GST control); with ETV1 it was 1.11 fold enrichment (6-mer frequency, TF over GST control).
Consider AAGTGT, for which the binding signal in the assay with FLI1 was 1.18 fold enrichment (6-mer frequency, TF over GST control); in the assay with ELK1, 1.29 fold enrichment (6-mer frequency, TF over GST control); in the assay with GABPA it was 1.32 fold enrichment (6-mer frequency, TF over GST control); in the assay with ERG, 1.44 fold enrichment (6-mer frequency, TF over GST control); in the assay with ELF1, 1.24 fold enrichment (6-mer frequency, TF over GST control); with EHF, 1.24 fold enrichment (6-mer frequency, TF over GST control). In addition, the binding signal in the assay with SPI1 was 1.6 fold enrichment (6-mer frequency, TF over GST control); in the assay with SPIB, 1.38 fold enrichment (6-mer frequency, TF over GST control); in the assay with ELK3, 1.37 fold enrichment (6-mer frequency, TF over GST control); with FEV it was 1.28 fold enrichment (6-mer frequency, TF over GST control); with ETV5 it was 1.33 fold enrichment (6-mer frequency, TF over GST control); in the assay with SPIC, 1.6 fold enrichment (6-mer frequency, TF over GST control). Besides, the binding signal in the assay with ELF4 was 1.3 fold enrichment (6-mer frequency, TF over GST control); with ELK4 it was 1.21 fold enrichment (6-mer frequency, TF over GST control); in the assay with ETV2 it was 1.37 fold enrichment (6-mer frequency, TF over GST control); with ELF3, 1.43 fold enrichment (6-mer frequency, TF over GST control); with ETV1, 1.39 fold enrichment (6-mer frequency, TF over GST control).
